# According to the supplement of paper PMC11732987, “Enantioselective OTUD7B fragment discovery through chemoproteomics screening and high-throughput optimisation” (Communications Chemistry, 2025):
# Unmarked numbers belong to inactive results.
# Tests used:
# Test in all cases: log2 ratio of Biotin-Ahx-Ub-VS probe labelling (fragment/DMSO); higher = less target engagement (more negative = stronger competition), active = hit call of the paper (q ≤ 0.05, log2 ratio ≤ -1)
# Conditions in all cases: compound concentration: 200 uM; treatment time: 3 h
# USP19 = biological target: T1, USP19 (UniProt O94966)
# T1 sequence (whole entry): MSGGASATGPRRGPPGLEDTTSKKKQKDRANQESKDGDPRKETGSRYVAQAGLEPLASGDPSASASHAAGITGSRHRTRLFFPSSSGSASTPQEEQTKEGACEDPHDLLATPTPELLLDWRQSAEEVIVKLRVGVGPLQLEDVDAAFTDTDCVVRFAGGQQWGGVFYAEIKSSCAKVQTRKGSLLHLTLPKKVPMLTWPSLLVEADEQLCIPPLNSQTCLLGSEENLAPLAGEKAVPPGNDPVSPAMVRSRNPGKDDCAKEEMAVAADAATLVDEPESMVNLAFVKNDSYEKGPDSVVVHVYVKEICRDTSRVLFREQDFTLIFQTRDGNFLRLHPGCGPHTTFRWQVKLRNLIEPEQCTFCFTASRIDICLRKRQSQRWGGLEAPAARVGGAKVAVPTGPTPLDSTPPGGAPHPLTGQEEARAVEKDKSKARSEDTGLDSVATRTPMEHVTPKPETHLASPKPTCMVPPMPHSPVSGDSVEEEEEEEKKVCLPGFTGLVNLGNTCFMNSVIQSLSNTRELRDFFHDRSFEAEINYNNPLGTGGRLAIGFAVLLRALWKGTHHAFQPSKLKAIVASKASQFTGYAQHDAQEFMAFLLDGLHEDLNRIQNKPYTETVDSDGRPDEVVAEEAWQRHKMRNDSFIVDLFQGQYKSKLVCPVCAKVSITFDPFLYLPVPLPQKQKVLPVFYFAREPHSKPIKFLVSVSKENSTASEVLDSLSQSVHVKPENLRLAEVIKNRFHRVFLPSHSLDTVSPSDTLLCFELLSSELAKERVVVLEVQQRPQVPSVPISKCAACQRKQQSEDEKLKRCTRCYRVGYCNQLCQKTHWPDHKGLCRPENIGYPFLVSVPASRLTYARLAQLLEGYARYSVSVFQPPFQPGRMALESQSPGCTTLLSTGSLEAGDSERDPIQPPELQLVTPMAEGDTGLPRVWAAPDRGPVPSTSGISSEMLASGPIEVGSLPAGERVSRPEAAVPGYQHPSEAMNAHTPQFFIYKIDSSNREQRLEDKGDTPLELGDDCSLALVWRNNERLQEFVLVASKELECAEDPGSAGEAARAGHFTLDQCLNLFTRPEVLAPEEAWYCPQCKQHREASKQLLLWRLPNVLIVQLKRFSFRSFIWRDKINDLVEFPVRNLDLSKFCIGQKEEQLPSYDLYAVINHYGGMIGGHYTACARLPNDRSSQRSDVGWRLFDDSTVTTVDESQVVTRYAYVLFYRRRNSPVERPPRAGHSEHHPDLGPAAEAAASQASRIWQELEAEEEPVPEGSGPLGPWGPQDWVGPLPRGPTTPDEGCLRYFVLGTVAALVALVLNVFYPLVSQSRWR
# Procedure, shortened: (§1)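 HEK293T lysate (495 µg per sample, in Tris/CHAPS/IGEPAL buffer with protease inhibitors) was exposed in triplicate for 3 h to fragment at 200 µM or to vehicle, then to Biotin-Ahx-Ub-VS at 0.5 µM final for 1 h. Labelled DUBs were enriched on NeutrAvidin, digested with LysC and trypsin, and analysed by diaPASEF LC-MS/MS. Spectronaut label-free quantities were normalised to the global median, and values are average log2 ratios of fragment over vehicle from an unpaired t-test. Only proteins with ≥2 unique peptides were used.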
# USP22 = biological target: T2, USP22 (UniProt Q9UPT9)
# T2 sequence (whole entry): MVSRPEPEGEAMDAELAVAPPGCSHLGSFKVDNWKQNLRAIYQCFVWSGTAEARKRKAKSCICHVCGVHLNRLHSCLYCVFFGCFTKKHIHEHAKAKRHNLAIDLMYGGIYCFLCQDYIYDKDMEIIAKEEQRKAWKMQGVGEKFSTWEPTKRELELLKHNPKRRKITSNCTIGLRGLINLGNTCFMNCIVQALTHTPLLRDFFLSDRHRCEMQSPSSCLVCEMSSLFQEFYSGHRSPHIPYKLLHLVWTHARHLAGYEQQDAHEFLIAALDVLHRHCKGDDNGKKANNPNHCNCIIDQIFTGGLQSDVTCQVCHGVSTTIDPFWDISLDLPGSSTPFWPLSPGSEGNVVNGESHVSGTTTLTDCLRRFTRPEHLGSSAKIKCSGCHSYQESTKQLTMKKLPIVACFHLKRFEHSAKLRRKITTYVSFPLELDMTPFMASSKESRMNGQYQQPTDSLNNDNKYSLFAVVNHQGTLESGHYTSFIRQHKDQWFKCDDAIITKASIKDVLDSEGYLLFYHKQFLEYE
# Procedure, shortened: as §1
# USP24 = USP24 (UniProt Q9UPU5)
# Chain of USP24 (Q9UPU5 whole entry): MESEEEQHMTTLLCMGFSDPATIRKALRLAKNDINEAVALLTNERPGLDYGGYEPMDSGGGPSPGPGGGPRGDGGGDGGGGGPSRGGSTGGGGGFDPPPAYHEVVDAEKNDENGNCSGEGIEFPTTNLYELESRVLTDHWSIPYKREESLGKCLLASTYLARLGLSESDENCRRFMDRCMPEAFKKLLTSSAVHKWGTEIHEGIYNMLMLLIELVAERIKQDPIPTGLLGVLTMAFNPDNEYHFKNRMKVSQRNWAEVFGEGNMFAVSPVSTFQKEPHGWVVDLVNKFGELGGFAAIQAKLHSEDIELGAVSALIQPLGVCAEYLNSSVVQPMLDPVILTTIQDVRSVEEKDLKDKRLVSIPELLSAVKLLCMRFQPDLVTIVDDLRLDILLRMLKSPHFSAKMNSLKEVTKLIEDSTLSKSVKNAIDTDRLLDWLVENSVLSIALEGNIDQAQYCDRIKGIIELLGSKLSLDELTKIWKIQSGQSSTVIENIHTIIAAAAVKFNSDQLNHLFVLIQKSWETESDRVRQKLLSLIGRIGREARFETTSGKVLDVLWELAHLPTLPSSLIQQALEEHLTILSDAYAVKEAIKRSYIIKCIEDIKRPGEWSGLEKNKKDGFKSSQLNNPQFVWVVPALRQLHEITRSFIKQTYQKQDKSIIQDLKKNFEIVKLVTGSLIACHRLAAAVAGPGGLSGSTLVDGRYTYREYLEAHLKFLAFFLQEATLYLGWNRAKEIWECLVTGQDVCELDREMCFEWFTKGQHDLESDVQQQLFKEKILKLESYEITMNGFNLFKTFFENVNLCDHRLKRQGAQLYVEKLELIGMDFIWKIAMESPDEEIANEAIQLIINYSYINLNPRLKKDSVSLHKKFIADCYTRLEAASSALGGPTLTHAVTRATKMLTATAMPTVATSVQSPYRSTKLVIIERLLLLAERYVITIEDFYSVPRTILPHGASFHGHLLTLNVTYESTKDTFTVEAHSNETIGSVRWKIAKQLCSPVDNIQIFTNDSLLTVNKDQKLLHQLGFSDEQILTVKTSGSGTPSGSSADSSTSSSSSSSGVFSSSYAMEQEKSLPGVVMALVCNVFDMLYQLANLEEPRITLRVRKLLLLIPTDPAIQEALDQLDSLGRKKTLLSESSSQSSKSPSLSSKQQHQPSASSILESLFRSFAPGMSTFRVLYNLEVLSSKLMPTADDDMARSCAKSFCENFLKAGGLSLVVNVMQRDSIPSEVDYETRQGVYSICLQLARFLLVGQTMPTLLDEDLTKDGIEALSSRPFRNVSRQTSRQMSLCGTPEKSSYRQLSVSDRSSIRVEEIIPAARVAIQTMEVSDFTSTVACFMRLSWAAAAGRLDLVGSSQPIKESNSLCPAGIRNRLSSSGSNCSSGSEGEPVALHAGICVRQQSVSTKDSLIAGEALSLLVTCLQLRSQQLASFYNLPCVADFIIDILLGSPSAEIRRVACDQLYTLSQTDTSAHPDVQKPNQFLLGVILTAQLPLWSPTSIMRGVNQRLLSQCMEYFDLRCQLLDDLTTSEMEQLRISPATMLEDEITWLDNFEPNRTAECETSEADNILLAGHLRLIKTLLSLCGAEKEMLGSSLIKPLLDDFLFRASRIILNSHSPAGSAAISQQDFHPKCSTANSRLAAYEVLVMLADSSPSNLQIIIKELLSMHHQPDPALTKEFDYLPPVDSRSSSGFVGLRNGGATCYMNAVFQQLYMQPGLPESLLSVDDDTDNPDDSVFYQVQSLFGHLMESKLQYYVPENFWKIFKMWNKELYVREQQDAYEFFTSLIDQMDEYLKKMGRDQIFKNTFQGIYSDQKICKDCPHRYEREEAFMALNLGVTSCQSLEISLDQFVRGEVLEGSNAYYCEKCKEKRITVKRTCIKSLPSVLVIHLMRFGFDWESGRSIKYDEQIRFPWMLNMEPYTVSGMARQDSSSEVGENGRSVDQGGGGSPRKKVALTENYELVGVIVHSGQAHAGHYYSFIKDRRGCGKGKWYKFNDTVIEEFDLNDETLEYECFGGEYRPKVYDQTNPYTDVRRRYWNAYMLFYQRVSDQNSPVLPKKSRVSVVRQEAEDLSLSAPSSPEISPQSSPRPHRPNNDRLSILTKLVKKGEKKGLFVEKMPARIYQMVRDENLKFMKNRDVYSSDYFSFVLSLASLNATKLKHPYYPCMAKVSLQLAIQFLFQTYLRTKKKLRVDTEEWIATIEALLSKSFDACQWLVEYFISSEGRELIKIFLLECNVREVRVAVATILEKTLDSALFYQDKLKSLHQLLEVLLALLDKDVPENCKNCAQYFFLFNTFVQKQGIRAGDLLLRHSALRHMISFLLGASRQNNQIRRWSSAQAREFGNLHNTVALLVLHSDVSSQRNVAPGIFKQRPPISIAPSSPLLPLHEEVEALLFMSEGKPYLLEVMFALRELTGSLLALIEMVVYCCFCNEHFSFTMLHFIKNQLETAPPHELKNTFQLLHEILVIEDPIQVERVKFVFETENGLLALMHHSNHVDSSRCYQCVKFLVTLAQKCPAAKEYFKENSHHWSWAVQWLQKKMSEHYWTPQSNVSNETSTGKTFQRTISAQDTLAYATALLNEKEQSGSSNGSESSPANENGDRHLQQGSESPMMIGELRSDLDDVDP
# Procedure, shortened: as §1
# USP25 = biological target: T3, USP25 (UniProt Q9UHP3)
# T3 sequence (whole entry): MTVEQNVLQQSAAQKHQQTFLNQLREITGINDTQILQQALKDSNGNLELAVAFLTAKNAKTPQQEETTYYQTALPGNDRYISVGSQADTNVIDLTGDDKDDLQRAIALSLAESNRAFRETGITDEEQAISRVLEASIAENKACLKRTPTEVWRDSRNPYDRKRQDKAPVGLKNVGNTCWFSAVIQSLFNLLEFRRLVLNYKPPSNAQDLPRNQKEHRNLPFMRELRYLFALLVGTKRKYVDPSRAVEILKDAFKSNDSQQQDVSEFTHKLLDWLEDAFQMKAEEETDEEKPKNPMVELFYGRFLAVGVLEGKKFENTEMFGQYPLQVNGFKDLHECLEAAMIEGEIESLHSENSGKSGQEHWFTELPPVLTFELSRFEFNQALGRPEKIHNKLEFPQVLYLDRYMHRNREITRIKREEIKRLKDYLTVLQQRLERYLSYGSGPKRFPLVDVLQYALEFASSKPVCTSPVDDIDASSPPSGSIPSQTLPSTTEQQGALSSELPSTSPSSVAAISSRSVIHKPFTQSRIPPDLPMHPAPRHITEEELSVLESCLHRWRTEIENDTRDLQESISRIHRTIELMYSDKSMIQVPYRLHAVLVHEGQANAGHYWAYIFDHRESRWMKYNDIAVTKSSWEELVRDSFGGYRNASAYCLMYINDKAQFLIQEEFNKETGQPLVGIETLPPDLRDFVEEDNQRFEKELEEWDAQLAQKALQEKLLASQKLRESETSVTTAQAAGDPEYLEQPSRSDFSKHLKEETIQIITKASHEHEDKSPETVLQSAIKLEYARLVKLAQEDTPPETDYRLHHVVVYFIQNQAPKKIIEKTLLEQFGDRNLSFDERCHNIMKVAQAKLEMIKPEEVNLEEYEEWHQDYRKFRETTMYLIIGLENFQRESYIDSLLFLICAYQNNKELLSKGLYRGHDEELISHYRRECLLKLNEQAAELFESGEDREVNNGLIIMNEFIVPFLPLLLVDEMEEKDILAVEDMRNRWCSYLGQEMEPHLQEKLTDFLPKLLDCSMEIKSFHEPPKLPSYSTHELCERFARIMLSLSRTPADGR
# Procedure, shortened: as §1
# USP28 = biological target: T4, USP28 (UniProt Q96RU2)
# T4 sequence (whole entry): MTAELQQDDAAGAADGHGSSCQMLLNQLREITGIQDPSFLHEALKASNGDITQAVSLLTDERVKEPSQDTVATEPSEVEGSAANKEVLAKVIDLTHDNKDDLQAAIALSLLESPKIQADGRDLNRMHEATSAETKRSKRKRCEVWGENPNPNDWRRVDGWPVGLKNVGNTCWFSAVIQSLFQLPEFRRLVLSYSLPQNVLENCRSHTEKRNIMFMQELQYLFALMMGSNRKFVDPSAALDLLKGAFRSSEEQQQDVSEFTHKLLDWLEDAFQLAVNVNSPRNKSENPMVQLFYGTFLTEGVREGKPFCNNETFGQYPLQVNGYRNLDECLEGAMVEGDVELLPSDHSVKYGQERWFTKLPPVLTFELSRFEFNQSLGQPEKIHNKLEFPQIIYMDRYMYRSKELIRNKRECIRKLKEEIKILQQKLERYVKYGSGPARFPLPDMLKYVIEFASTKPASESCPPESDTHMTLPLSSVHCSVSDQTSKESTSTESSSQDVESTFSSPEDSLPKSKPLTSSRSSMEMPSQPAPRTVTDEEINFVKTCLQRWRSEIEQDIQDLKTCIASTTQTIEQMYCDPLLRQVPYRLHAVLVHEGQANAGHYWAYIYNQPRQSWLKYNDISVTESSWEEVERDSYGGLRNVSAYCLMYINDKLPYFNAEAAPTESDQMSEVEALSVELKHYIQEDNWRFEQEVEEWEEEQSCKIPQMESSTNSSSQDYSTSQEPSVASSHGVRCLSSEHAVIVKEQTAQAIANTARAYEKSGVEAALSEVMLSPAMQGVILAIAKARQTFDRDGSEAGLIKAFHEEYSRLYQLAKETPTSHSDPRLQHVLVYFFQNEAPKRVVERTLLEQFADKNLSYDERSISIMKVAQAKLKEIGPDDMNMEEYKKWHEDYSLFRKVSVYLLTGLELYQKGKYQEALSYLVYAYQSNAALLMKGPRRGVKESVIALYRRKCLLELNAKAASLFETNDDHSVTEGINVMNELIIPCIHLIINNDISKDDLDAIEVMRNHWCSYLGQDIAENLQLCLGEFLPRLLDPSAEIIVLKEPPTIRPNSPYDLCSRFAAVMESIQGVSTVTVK
# Procedure, shortened: as §1
smiles,measurement,setting,value
CC1CN(c2ccc(NC(=O)CCl)cc2)CC(C)O1 (stereo not given),log2 ratio of Biotin-Ahx-Ub-VS probe labelling,USP19,-0.126
same,log2 ratio of Biotin-Ahx-Ub-VS probe labelling,USP22,-0.32
same,log2 ratio of Biotin-Ahx-Ub-VS probe labelling,USP24,-0.205
same,log2 ratio of Biotin-Ahx-Ub-VS probe labelling,USP25,-1.58 (active)
same,log2 ratio of Biotin-Ahx-Ub-VS probe labelling,USP28,-1.57 (active)
